Experimental data from PubChem BioAssay (Tox21).
Where “and” joins values, the source holds several entries; their conditions need not be identical. Equal entries are not always repeated. Inconclusive results are not listed. A call without a number means that no potency is given here. A structure can be active in one record and inactive in another. Calls of active or inactive are those of the source. Unless noted, calls come from the whole dose curve; as a rule, active = well fitted curve in the direction sought with a large enough effect in the repeat runs; inconclusive = weak or mixed curves; inactive = no such curve, though single readings can be large; an effect the other way counts as inactive or inconclusive.

Experiments:
[1] = qHTS assay to identify small molecule agonists of the hypoxia (HIF-1) signaling pathway - cell viability counter screen (AID 1224844; calls by dose curve; note: nearly all actives have a fitted effect of over 50% in size; note: potency is the fitted concentration of half-maximal effect)
Summary of the method: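 HRE-bla ME-180 cells, 2,000/well in 0.5% dialyzed FBS medium, treated 17 h at 37C with compounds. Viability read in the same wells as the bla reporter, by CellTiter-Glo luminescence after 30 min at room temperature.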

[2] = qHTS assay to identify small molecule agonists of H2AX (AID 1224845; active = well fitted activation curve with a large enough effect in the signal ratio in the repeat runs, not every such curve was filed as active; the % refers to the signal ratio)
Summary of the method: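 Phospho-H2AX Ser139 measured by HTRF (ex 320 nm; em 665 and 620 nm) after 24 hr antibody incubation. Compounds, 15 concentrations, 0.76% DMSO, were applied to CHO-K1 cells for 3hr at 37C before lysis.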

[3] = qHTS assay to identify small molecule agonists of the hypoxia (HIF-1) signaling pathway (AID 1224846; active = well fitted activation curve with a large enough effect in the signal ratio in the repeat runs, not every such curve was filed as active; the % refers to the signal ratio)
Summary of the method: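 HRE-bla ME-180 beta-lactamase reporter cells in medium with 0.5% dialyzed FBS, pre-incubated 5 h then exposed to compounds 17 h at 37C, 5% CO2; reporter induction read with CCF4-AM FRET substrate.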

[4] = qHTS assay to identify small molecule agonists of H2AX - cell viability counter screen (AID 1224847; calls by dose curve; note: nearly all actives have a fitted effect of over 30% in size; note: potency is the fitted concentration of half-maximal effect)
Summary of the method: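 After overnight plating of 1000 CHO-K1 cells per well, a 15-concentration compound series was applied for 3 hr at 37C. Luminescence from CellTiter-Glo, read following 30 min at room temperature, reflected cell viability.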

[5] = qHTS assay to identify small molecule antagonists of the estrogen related receptor (ERR) signaling pathway from Tox21 library (AID 1224848); note: nearly all actives have a fitted effect of over 50% in size; note: potency is the fitted concentration of half-maximal effect
Summary of the method: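 Antagonist-mode screen of the Tox21 10K library in an NTP-provided ERR reporter cell line; 18 h compound exposure at 37 C, luminescence measured with ONE-Glo.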

[6] = qHTS assay to identify small molecule agonists of the estrogen related receptor (ERR) signaling pathway from Tox21 library (AID 1224849; calls by dose curve; note: nearly all actives have a fitted effect of over 15% in size); conditions: ERR reporter cell line, ONE-Glo luciferase, 18 h
Summary of the method: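 ERR reporter cells (NTP line) pre-incubated 6 hours at 37 C, then exposed to compounds for 18 hours at 37 C. ONE-Glo luciferase luminescence was read after 30 minutes at room temperature.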

[7] = qHTS RealTime-Glo MT Cell Viability Assay in HepG2 cells - 24 hour (AID 1224867); note: nearly all actives have a fitted effect of over 50% in size
Summary of the method: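 HepG2 cells (600/well) were dispensed with RealTime-Glo reagents, incubated 5 h at 37 °C, then treated with compounds in DMSO for up to 40 h. Nonlytic NanoLuc luminescence reflecting viable cells was read at each stated time point.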

[8] = qHTS RealTime-Glo MT Cell Viability Assay in HEK293 cells - 32 hour (AID 1224868); note: nearly all actives have a fitted effect of over 50% in size; note: potency is the fitted concentration of half-maximal effect
Summary of the method: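 HEK293 cells seeded with NanoLuc/prosubstrate reagent, rested 5 h at 37 C, then dosed and kept at 37 C up to 40 h. Nonlytic real-time luminescence from viable cells read at 0, 8, 16, 24, 32 and 40 h.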

[9] = A CellTox Green Cytotoxicity Assay to monitor cytotoxicity in HEK293 cells - 0 hour (AID 1224869); note: nearly all actives have a fitted effect of over 50% in size; note: potency is the fitted concentration of half-maximal effect
Summary of the method: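 HEK293 cells, 600/well, were preincubated 5 hours and then exposed to compounds at 37 C for up to 40 hours. A cell-impermeant cyanine dye staining dead-cell DNA was read by fluorescence at 0, 8, 16, 24, 32 and 40 h time points.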

[10] = qHTS RealTime-Glo MT Cell Viability Assay in HepG2 cells - 40 hour (AID 1224870); note: nearly all actives have a fitted effect of over 50% in size
Summary of the method: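 Real-time viability: cells seeded at 600 per well together with NanoLuc and cell-permeant prosubstrate, compounds added after 5 h incubation. Luminescence tracked at 0, 8, 16, 24, 32 and 40 h of exposure.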

| Structure (SMILES) | Potency [1] | outcome [2] | Potency [3] | Potency [4] | Potency [5] | activity change, positive = activation ([6]; at 92.4 µM (top of the series)) | Potency [7] | Potency [8] | Potency [9] | Potency [10] | activity change, positive = activation ([6]; at 42.5 µM (top of the series)) |
| --- | --- | --- | --- | --- | --- | --- | --- | --- | --- | --- | --- |
| Clc1nc(Cl)c(Cl)c(Cl)c1Cl | inactive | inactive | inactive | inactive | inactive | 4.58% (inactive) and 5.62% (inactive) | inactive | inactive | inactive | inactive |  |
| O=C(Nc1ccc(Cl)cc1)Nc1ccc(Cl)c(Cl)c1 | inactive | inactive | inactive | 22.5 µM (active) and 28.4 µM (active) and 22 µM (active) | 5.42 µM (active) and 11.9 µM (active) | -26.7% (inactive) and -3.58% (inactive) | inactive | 4.34 µM (active) and 4.36 µM (active) and 3.38 µM (active) | inactive | inactive | -29.5% (inactive) |
| CC(C)CC(C)(O)C#CC(C)(O)CC(C)C (stereo unspecified) | inactive | inactive | inactive | inactive | inactive | -11.8% (inactive) and -19.1% (inactive) |  | inactive | inactive | inactive |  |
| CCCC(=O)O | inactive | inactive | inactive | inactive | inactive | 4.22% (inactive) and -0.802% (inactive) | inactive | inactive | inactive | inactive |  |
| CCCCC(CC)COCC1CO1 (stereo unspecified) | inactive | inactive | inactive | inactive | inactive | 1.35% (inactive) and -0.071% (inactive) | inactive | inactive | inactive | inactive |  |
| COC(C)COC(C)COC(C)CO (stereo unspecified) | inactive | inactive | inactive | inactive | inactive | -7.02% (inactive) and 0.149% (inactive) |  | inactive | inactive | inactive |  |
| COC(=O)Nc1nc2ccc(S(=O)c3ccccc3)cc2[nH]1 (stereo unspecified) | inactive | inactive | inactive | inactive | inactive | -9.11% (inactive) | inactive | 9.76 µM (active) and 952 nM (active) | inactive | inactive | 3.15% (active) |
| Nc1ccc(Cl)cc1Cl | inactive | inactive | inactive | inactive | inactive | 1.8% (inactive) |  | inactive | inactive | inactive |  |
| O=Cc1ccccc1O | inactive | inactive | inactive | inactive |  |  | inactive | inactive | inactive | inactive |  |
| CCC(C)OC(=O)c1ccc(O)cc1 (stereo unspecified) | inactive | inactive | inactive | inactive | inactive | 6.7% (active) | inactive |  | inactive | inactive |  |
| CCC(C)CO (stereo unspecified) | inactive | inactive | inactive | inactive | inactive | 1.13% (inactive) and -5.81% (inactive) |  | inactive and 24.5 µM (active) | inactive | inactive |  |
| O=C1c2cccc(O)c2C(=O)c2c(O)cccc21 | inactive | inactive | inactive | inactive |  | -20.9% (inactive) | inactive |  | inactive | inactive | -19.1% (inactive) |
| C#C[C@]1(O)CC[C@H]2[C@@H]3CCc4cc(OC)ccc4[C@H]3CC[C@@]21C | inactive | inactive | inactive | 45 µM (active) | inactive | -15.3% (inactive) | inactive | 24.5 µM (active) and 19 µM (active) | inactive | inactive | -12.2% (inactive) |
| c1ccc2cc(Nc3ccc(Nc4ccc5ccccc5c4)cc3)ccc2c1 | inactive | inactive | inactive | inactive | inactive | 1.47% (inactive) and 5.2% (inactive) | inactive | inactive | inactive | inactive |  |
| CC(C)OC=O | 58.4 µM (active) and inactive | inactive | inactive | inactive | inactive | -9.53% (inactive) and -2.76% (inactive) | inactive | inactive | inactive | inactive |  |
| CC(C)Oc1ccc2c(=O)c(-c3ccccc3)coc2c1 | inactive | inactive | inactive | inactive | inactive |  |  |  | inactive | inactive | 38.2% (active) and 33.2% (active) |
| Cc1cccc(C(=O)O)c1 | inactive | inactive | inactive | inactive | inactive | 0.909% (inactive) and 9.04% (inactive) | inactive | inactive | inactive | inactive |  |
| COC(=O)CCC(=O)OC | inactive | inactive | inactive | inactive | inactive | 8.82% (inactive) and 7.51% (inactive) | inactive | inactive | inactive | inactive |  |

| Structure (SMILES) | Potency [1] | outcome [2] | Potency [3] | Potency [4] | Potency [5] | activity change, positive = activation ([6]; at 92.4 µM (top of the series)) | Potency [7] | Potency [8] | Potency [9] | Potency [10] | activity change, positive = activation ([6]; at 42.5 µM (top of the series)) |
| --- | --- | --- | --- | --- | --- | --- | --- | --- | --- | --- | --- |
| O=c1oc(=O)c2cc3c(=O)oc(=O)c3cc12 | inactive | inactive | inactive | inactive | inactive | 1.24% (inactive) and 2.94% (inactive) | inactive | inactive | inactive | inactive |  |
| CCCCCCCCCCCO | inactive | inactive | inactive | inactive | inactive | -4.02% (inactive) and 0.762% (inactive) | inactive | inactive | inactive | inactive |  |
| CCCCC(CC)COP(=O)(OCC(CC)CCCC)OCC(CC)CCCC (stereo unspecified) | inactive | inactive | inactive | inactive |  |  | inactive | inactive | inactive | inactive |  |
| CC(C)OB(OC(C)C)OC(C)C | inactive | inactive | inactive | inactive | inactive | -0.608% (inactive) and 0.13% (inactive) | inactive | inactive | inactive | inactive |  |
| COc1c(Cl)c(Cl)c(Cl)c(Cl)c1Cl | inactive | inactive | inactive | inactive | inactive | 0.259% (inactive) and 0.227% (inactive) | inactive | inactive | inactive | inactive |  |
| Cc1ccc2c(n1)Oc1ccc(C(C)C(=O)OCC(=O)N(C)C)cc1C2 (stereo unspecified) | inactive | inactive | inactive | inactive | inactive |  | inactive | inactive | inactive | inactive | 24.3% (active) and 6.58% (inactive) |
| CC1=CC2C3CC(C=C3C)C2C1 (stereo unspecified) | inactive | inactive | inactive | inactive | inactive | 0.676% (inactive) and -14.6% (inactive) | inactive | inactive | inactive and 38.9 µM (active) | inactive |  |
| COC(=O)c1ccccc1 | inactive | inactive | inactive | inactive |  |  | inactive | inactive and 11 µM (active) | inactive | inactive |  |
| C/C=C/C(=O)O | inactive | inactive | inactive | inactive | inactive | 7.56% (inactive) and 0.71% (inactive) |  | inactive | inactive | inactive |  |
| NC=O | inactive | inactive | inactive | inactive | inactive | 6.78% (inactive) and -1.46% (inactive) | inactive | inactive | inactive | inactive |  |
| CCOCCOCCO | inactive | inactive | inactive | inactive | inactive | -1.39% (inactive) and 2.46% (inactive) | inactive | inactive | inactive | inactive |  |
| Cc1c(C(N)=O)cc([N+](=O)[O-])cc1[N+](=O)[O-] | inactive | inactive | inactive | inactive |  |  | inactive | inactive | inactive | inactive |  |
| CCC(C)c1ccccc1O (stereo unspecified) | inactive | inactive | inactive | inactive | inactive | -6.99% (inactive) and 2.48% (inactive) | inactive | inactive | inactive | inactive |  |
| CCOC(=O)C(C#N)=C(c1ccccc1)c1ccccc1 | inactive | inactive | inactive | inactive | 48.6 µM (active) | -34.2% (inactive) | inactive | inactive | inactive | inactive | -21.7% (inactive) |
| Cc1ccc(C)c(O)c1C | inactive | inactive | inactive | inactive |  |  | inactive | inactive | inactive | inactive |  |
| CCCCOCCOCCOCCO | inactive | inactive | inactive | inactive | inactive | -1.73% (inactive) |  | inactive | inactive | inactive | 2.27% (inactive) |
| CC(=O)C1(C)CC2=C(CCCC2(C)C)CC1C (stereo unspecified) | inactive | inactive | inactive | inactive | inactive | 8.11% (inactive) and 5.11% (inactive) | inactive | inactive | inactive | inactive |  |
| O=C(COc1ccc(Cl)cc1)N1CCN(Cc2ccc3c(c2)OCO3)CC1 | inactive | inactive | inactive | 101 µM (active) and inactive | 27.3 µM (active) and 18.8 µM (active) | -59.3% (inactive) | inactive | 43.6 µM (active) | inactive | inactive | -37.2% (inactive) |
